Drawing on PubChem BioAssay AID651814 (National Center for Advancing Translational Sciences (NCATS), 2012), this text covers Potency and max response for 91 molecules.

The whole screen tested about 2,100 compounds, of which about 590 (28%) were called active. About 42% were inconclusive and are not listed. The list shows a part of the results. Unmarked numbers belong to inactive results. Calls follow the shape of the dose curve; as a rule, active = well fitted inhibition curve with a large enough effect; inconclusive = small, poorly fitted or top-dose-only effect; inactive = flat fitted curve, though single readings scatter.
Potency is read from the fitted curve at half-maximal effect.

Chain of DNA dC->dU-editing enzyme APOBEC-3F (Homo sapiens) (Q8IUX4 whole entry, looked up): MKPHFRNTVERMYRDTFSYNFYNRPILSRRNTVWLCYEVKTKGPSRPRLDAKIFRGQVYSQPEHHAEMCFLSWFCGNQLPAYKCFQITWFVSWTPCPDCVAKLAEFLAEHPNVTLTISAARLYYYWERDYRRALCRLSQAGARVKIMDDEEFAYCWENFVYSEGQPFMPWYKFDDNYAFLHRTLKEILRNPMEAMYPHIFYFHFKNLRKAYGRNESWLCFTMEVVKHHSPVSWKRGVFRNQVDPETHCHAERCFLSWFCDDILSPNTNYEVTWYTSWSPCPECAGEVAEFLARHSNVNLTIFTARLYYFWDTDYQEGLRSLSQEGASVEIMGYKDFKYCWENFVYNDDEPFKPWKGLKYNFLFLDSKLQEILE

The target in the assay is DNA dC->dU-editing enzyme APOBEC-3F (Homo sapiens) (UniProt Q8IUX4). Kind of assay: qHTS for inhibitors of Vif-A3F interactions: Cherry picks. Also: nearly all actives have a fitted effect of over 70% in size.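 As to max response: % of control where 0% means no effect; active compounds raise eYFP fluorescence by blocking Vif-driven A3F loss.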 Particulars: HeLa A3F-eYFP + Vif (tagged APOBEC3F with the HIV-1 protein that degrades it), eYFP fluorescence, 24 h. The method, boiled down:
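HeLa cells stably expressing A3F-eYFP plus Vif, cultured overnight, then exposed to compounds at several concentrations for 24 h at 37 deg C. Reduced Vif-driven degradation read as rising eYFP fluorescence (488 nm ex/500-530 nm em) by laser-scanning cytometry; MG132 as positive control.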
Background: In qHTS, concentration-response curves come from the screen itself.
In the case of `C=CCN1C(=O)c2cccc3c(N4CCCCC4)ccc(c23)C1=O`, the Potency is 16.4 µM (active). For `CCOC(=O)c1ccc(Nc2nc3ccccc3nc2NS(=O)(=O)c2ccc(Cl)cc2)cc1`, the max response is -8.48%. As to `CCc1cc[n+](-c2nc3ccccc3nc2[N-]S(=O)(=O)c2ccc(Br)s2)cc1`, the Potency is 23.1 µM (active). Still for that read-out and setting: the same measure for `CCN1CCc2c(sc(NC(=O)c3ccc(S(=O)(=O)N(CC)c4ccccc4)cc3)c2C(N)=O)C1`: 9.94 µM (active).

For `CCCN1CCc2c(sc(NC(=O)c3ccc(S(=O)(=O)N(C)c4ccccc4)cc3)c2C(=O)NC)C1`, the Potency was 23.1 µM (active).

On to `CN(C)c1ccc(/C=C/c2ccnc3c(Cl)cccc23)cc1`, for which the Potency was 4.11 µM (active). Turning to `CCOC(=O)N1CCC(Nc2nc3ccccc3n3nnnc23)CC1`, the max response was -9.96%. With `CN(C)c1ccccc1-c1cc(NC=O)c2ncc(-c3cccc(C(F)(F)F)c3)n2c1`, the Potency was 15.8 µM (active).

In the case of `CCOC(=O)c1c(-c2ccc(OC)cc2)csc1/N=C/C1C(=O)CCCC1=O`, the max response is -2.18%. Consider `O=C(Oc1ccc(Cl)c2cccnc12)c1ccco1`, for which the max response is -0.0527%. On the same count and under the same terms, the same measure for `CCn1c(SCC(=O)N/N=C/c2ccc(C)s2)nc2ccccc21`: -29.4%.

Take `O=C(NCc1ccccc1C(F)(F)F)c1cccc2c1C(=O)c1ccc(N3CCC(N4CCCCC4)CC3)cc1S2(=O)=O`: the Potency is 16.4 µM (active). As to `COc1cccc(N2CC(O)=C(c3nc4ccccc4s3)C2=N)c1`, the Potency is 5.59 µM (active). Same read-out and setting: the same measure for `Nc1c(C(=O)C2CC2)sc2nc(-c3cccs3)cc(C(F)(F)F)c12`: 1.64 µM (active). On to `Fc1cccc(Cc2c(-c3ccco3)nc3ccc(Br)cn23)c1`, for which the max response was -28.7%. With `Cc1ccc(O)c(NC(=O)c2cc(-c3ccccc3O)no2)c1`, the Potency is 18.4 µM (active).

With `COc1cc(N2CCCC2)c(OC)cc1/C=C(/C#N)c1ccc(Br)cc1`, the Potency is 7.31 µM (active). Take `C/C(=N/NC(N)=S)c1ccc(Br)s1`: the max response was 1.12%. On the same count and under the same terms, the same measure for `COc1cc(/C=N/Nc2cc(C)nc(NS(=O)(=O)c3ccccc3)n2)ccc1O`: 2.36%. Same read-out and setting: the value for `S=c1[nH]cnc2sc(-c3ccccc3)cc12` was -2.16%. Same read-out and setting: the value for `COc1ccc(C(=O)c2cc([N+](=O)[O-])ccc2N2CCCC2)cc1` was -19.8%.

For `COc1ccc(-c2nc3c4ccccc4ccn3c2Cc2ccsc2)cc1OC`, the max response was -2.92%. Regarding `Cc1ccc(NC(=O)C2CCN(S(=O)(=O)c3ccc(Cl)c(C(F)(F)F)c3)CC2)nc1`, the max response was 1.5%. Turning to `CC(=O)c1sc2nc(-c3cccs3)cc(C(F)(F)F)c2c1N`, the Potency was 7.31 µM (active). On to `Cc1ccccc1NC(=O)c1sc2nc3c(c(-c4ccco4)c2c1N)CCC3`, for which the max response was -22.7%. Same read-out and setting: the same measure for `O=[N+]([O-])c1ccccc1S(=O)(=O)Nc1ccc(-c2ccc(N3CCOCC3)nn2)cc1`: -8.95%.

As to `CC(=O)Nc1ccc(S(=O)(=O)Nc2nc3ccccc3nc2Nc2ccc3ccccc3c2)cc1`, the max response was 0.168%.

As for `CCOC(=O)c1c(-c2ccc(OC)cc2)csc1/N=C/C1=C(O)CCCC1=O`, the max response was -6.09%.

As to `Cc1nc2ccc(NC(=O)c3cc(S(=O)(=O)N(C)c4ccccc4)ccc3Cl)cc2s1`, the max response was -11.3%. For `CC(NC(=O)/C(C#N)=C/c1ccc([N+](=O)[O-])o1)c1ccccc1` (stereo unspecified), the Potency is 7.31 µM (active).

As to `Cc1ccc(-c2cn3nc(-c4ccccc4)c(-c4ccccc4)nc3n2)cc1`, the Potency is 18.4 µM (active). Still for that read-out and setting: the value for `CC(=O)Nc1sc(/C(C#N)=C/c2ccc(Cl)c(Cl)c2)nc1-c1ccc(C)cc1` was 2.59 µM (active). Turning to `CCn1c(/C=C/c2ccc([N+](=O)[O-])o2)nc2ccccc2c1=O`, the Potency is 3.26 µM (active). For the molecule `Cc1cc(/C=C2\NC(=S)N(C)C2=O)ccc1N1CCCC1`, the Potency is 12.5 µM (active). For `Nc1c(C(=O)N/N=C/c2cccnc2)oc2nc(-c3ccccc3)cc(-c3ccco3)c12`, the Potency is 13 µM (active). Take `Nc1c(C(=O)c2ccc(Cl)cc2)sc2nc3c(cc12)CCC3`: the Potency was 23.1 µM (active). As to `COc1ccc(S(=O)(=O)Nc2cc(Sc3ncn[nH]3)c(O)c3ccccc23)cc1`, the max response was -14.9%. The same measure, in the same setting: the same measure for `CC(NC1=CC(=O)c2cccnc2C1=O)C(O)c1ccccc1` (stereo unspecified): -27.2%. For the molecule `Cc1ccc2[nH]c3c(c2c1)CCCC3NC(=O)CCl` (stereo unspecified), the max response was -15.6%. In the case of `CCc1ccc(NC(=O)c2sc3nc(C)c(C(=O)Nc4ccc(C)cc4C)c(-c4ccco4)c3c2N)cc1`, the Potency was 23.1 µM (active). Still for that read-out and setting: the value for `O=C(Cn1ncc(Cl)c(Cl)c1=O)NCC1CCCCC1` was 15.8 µM (active). Turning to `Cc1cc2nc3s/c(=C/c4ccc(-c5ccccc5C(=O)O)o4)c(=O)n3c2cc1C`, the Potency is 20.6 µM (active). On to `CCc1ccc(C(=O)NC(=S)Nc2ccc(N3CCOCC3)cc2)cc1`, for which the max response was -0.0784%. Take `CCOC1=C2CN(S(=O)(=O)c3ccc(C)cc3)[C@H](c3cccc4ccccc34)C[C@H]2C(C#N)(C#N)C(C#N)(C#N)C1`: the max response is -5.21%.

Regarding `CCCCOc1ccc(/C=C/C2=CC(C)(C)NC(=S)N2)cc1OCC`, the max response is -3.97%. In the case of `CCSc1nnc(-c2sc3nnc(-c4ccccc4)c(-c4ccccc4)c3c2N)o1`, the Potency is 16.4 µM (active). In the case of `CC(=O)c1cccc(NC(=O)/C=C/c2ccc([N+](=O)[O-])s2)c1`, the Potency was 5.17 µM (active).

In the case of `Cc1c(C)n(Cc2ccccc2)c2ccc(C(=O)NCc3ccco3)cc12`, the max response was -24.7%. With `N#CC1=C(N)C(C#N)(C#N)[C@H](c2c(F)cccc2F)[C@H]2CC3(CC=C12)OCCO3`, the Potency is 20.6 µM (active). Same read-out and setting: the value for `Cc1ccc2nc(/C(C#N)=C\c3ccc([N+](=O)[O-])o3)[nH]c2c1` was 3.26 µM (active).

For `N#Cc1c(NC(=O)/C=C/C(=O)O)sc2c1CCN(Cc1ccccc1)C2`, the max response is -10.7%. Still for that read-out and setting: the value for `COc1ccc2oc(=Nc3ccccc3)c(-c3nc4ccccc4[nH]3)cc2c1` was -13%. Still for that read-out and setting: the value for `Cc1ccc(S(=O)(=O)Nc2cc(Cl)c(O)c3ncccc23)cc1` was -26.9%. On to `CCN(CC)c1ccc2c(c1)oc(=O)c1c(Cl)cc(=O)oc12`, for which the Potency was 20.6 µM (active). As to `COc1ccc(-n2cc3c(-c4cccc(Br)c4)nnc(C)c3n2)cc1`, the max response was -1.46%. Same read-out and setting: the same measure for `CCCOc1ccc(NC(=O)CC2C(=O)N(c3ccc(OCC)cc3)C(=S)N2C2CC2)cc1` (stereo unspecified): -28%. Consider `COc1ccccc1N1C(=O)c2cccc3c(C(=O)O)ccc(c23)C1=O`, for which the max response was 1.5%. Turning to `CCOC(=O)c1c(C)oc2ccc(N(C(=O)c3ccncc3)S(=O)(=O)c3ccc(Br)cc3)cc12`, the max response was -14.4%.

Regarding `NC(=O)C1CCN(c2nc3ccccc3nc2NS(=O)(=O)c2ccc(Br)cc2)CC1`, the max response is -0.959%. In the case of `CCCCCCCNc1ccc(/C=C/c2ccnc3ccccc23)cc1`, the Potency was 20.6 µM (active).

Turning to `Cc1ccc(NC2=C(Cl)C(=O)N(C3CCCCC3)C2=O)cc1`, the max response is -3.54%. Consider `Nc1c(C(=O)Nc2ccc(F)cc2)sc2nc(-c3cccs3)cc(C(F)(F)F)c12`, for which the Potency was 1.64 µM (active). On to `C=CCOC(=O)C1=C(C)NC(C)=C(C(=O)OCC=C)C1c1cn(-c2ccccc2)nc1-c1ccco1`, for which the max response is 0.509%. On the same count and under the same terms, the same measure for `COCCCN(C(C)=O)c1nc(-c2ccc(OC)cc2)cs1`: -29.1%. Regarding `CC(C)CN(CC(C)C)c1ccc(/C=C/c2ccnc3ccccc23)cc1`, the Potency was 20.6 µM (active). The same measure, in the same setting: the value for `CC(C)NC(=S)N/N=C/c1sc(N2CCCCC2)nc1-c1cccs1` was 16.4 µM (active); that for `CCN1/C(=C/c2cc[n+](C)cc2)C=Cc2cc(C)ccc21` was 11.6 µM (active). Take `Cc1ccc(CNC(=O)c2cccc3c2C(=O)c2ccc(N4CCC(C)CC4)cc2S3(=O)=O)cc1`: the Potency was 16.4 µM (active).

Turning to `O=C(NN(c1ccccc1)c1ccccc1)c1ccc([N+](=O)[O-])o1`, the max response was -20.2%. Same read-out and setting: the same measure for `C/C(=N\Nc1nccnc1Cl)c1ccc(Cl)c(Cl)c1`: 0.009%. Consider `Cc1coc(NC(=O)CSc2nc(-c3ccncc3)cc(C(F)(F)F)c2C#N)n1`, for which the Potency was 13 µM (active). The same measure, in the same setting: the value for `CN(C)c1ccc(/C=N/NC(=O)c2cc(-c3ccc4c(c3)OCO4)n[nH]2)cc1` was 17.7 µM (active). For `COC(=O)c1sc2cc([N+](=O)[O-])cc(SCC(C)C)c2c1N`, the Potency was 13 µM (active).

Take `CC1(C)CC(=O)C(C=Nc2cc(C(=O)c3ccccc3)ccc2N)=C(O)C1`: the max response is -20.7%.

In the case of `CCNC(=S)N/N=C(\C)c1ccc(N2CCOCC2)cc1`, the max response is -0.726%. Same read-out and setting: the value for `O=C1/C(=C\c2ccc(O)cc2)SC(=S)N1Cc1ccccc1` was -2.14%.

Take `Nc1c(C(=O)c2ccccc2)sc2snc(SCC(=O)c3ccccc3)c12`: the Potency was 17.7 µM (active). With `CC(=O)Nc1cccc(-c2ccnc3c2CC(C)(C(=O)NCc2cccs2)O3)c1` (stereo unspecified), the max response is -24.8%. On the same count and under the same terms, the same measure for `O=C(Cc1cc2ccccc2o1)NCc1ccc(F)cc1`: -14%. For `COc1ccc(C(=O)C[n+]2cccc3cc(Cl)ccc32)cc1`, the Potency was 18.4 µM (active). For the molecule `COCCN(CCOC)Cc1c(O)ccc2c1O/C(=C\c1ccc(C)o1)C2=O`, the max response was -17.2%. In the case of `CC(=O)Nc1sc(/C(C#N)=C\c2cccc(Cl)c2)nc1-c1ccc(C)cc1`, the Potency was 6.51 µM (active). Still for that read-out and setting: the value for `CCCOc1ccc(C(=O)Nc2cccc(NC(=O)c3ccc(Cl)cc3Cl)c2)cc1` was 16.4 µM (active); that for `COc1ccc(N=Cc2oc3ccc4ccccc4c3c2O)cc1` was 5.17 µM (active). In the case of `C(=Cc1c[nH]c2ccccc12)c1ccc2ccccc2n1`, the Potency is 23.1 µM (active). Consider `CCN(CC)c1ccc(/C=C/C2=C3C=CC=CC3NC=C2)cc1` (stereo unspecified), for which the Potency is 18.4 µM (active).

As for `COc1ccc(OC)c(NC(=O)Cn2c(=O)n(-c3ccc(Cl)cc3)c(=O)c3c(C)c(C)sc32)c1`, the Potency was 20.6 µM (active). On the same count and under the same terms, the value for `CN(C)c1ccc(/C=C2\C(=N)N3N=C(CC(=O)N4CCCCC4)SC3=NC2=O)cc1` was 16.4 µM (active).

For `CC(C)(C)C(=O)Nc1sc2c(c1C#N)CCN(Cc1ccccc1)C2`, the max response was -17.1%. On the same count and under the same terms, the same measure for `CC(=O)Nc1ccc2c(c1)Cc1ccc(Cl)cc1-2`: -9.88%; for `CN1C(=O)N(C)c2ccc(C=O)c3cccc1c23`: -1.54%.
